# In the supplement of paper PMC10849652:
# The full data set covers some 7,900 targets. This sample favours those with a hit. About 0.6% of all pairs of compound and target were hits. Values without a mark were called inactive.
# How the values were obtained:
# Assay in all cases: log2 fold change, soluble protein after heating vs DMSO (PISA); higher = thermal stabilisation; K562 cells, 10 uM, 30 min; active = over 0.2 and 3.5 SD of the protein, either way, in both replicates (recomputed)
# [1] = compound: CC[C@@H]1C(=O)N(C)c2cnc(Nc3ccc(C(=O)NC4CCN(C)CC4)cc3OC)nc2N1C1CCCC1
# Summary of the method: (§1)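 K562 cells at 2×10^6 cells/mL were treated for 30 min with 10 μM compound, and aliquots were heated for 3 min over 48°C-58°C before pooling. Extraction used PBS with 0.5% NP-40 at 4°C, and soluble protein was the supernatant after 21,000xg for 90 min, measured by TMTpro 16plex LC-MS/MS with channel sums equalised. Thermal stability values, relative to control samples and from duplicates, are log2 fold changes.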
# volasertib = compound: CC[C@@H]1C(=O)N(C)c2cnc(Nc3ccc(C(=O)N[C@H]4CC[C@H](N5CCN(CC6CC6)CC5)CC4)cc3OC)nc2N1C(C)C [volasertib]
# Summary of the method: as §1
# [2] = compound: CC[C@H](C)N1C=C(C2=C(C=C(C=C21)C3=CN=C(C=C3)N4CCNCC4)C(=O)NCC5=C(C=C(NC5=O)C)C)C
# Summary of the method: as §1
# epoxomicin = compound: CC[C@H](C)[C@@H](C(=O)N[C@@H]([C@@H](C)O)C(=O)N[C@@H](CC(C)C)C(=O)[C@]1(CO1)C)NC(=O)[C@H]([C@@H](C)CC)N(C)C(=O)C [epoxomicin]
# Summary of the method: as §1
# [3] = compound: CCn1c(C(=O)N(C2CC2)C2CC2)cc2c3c(ncn3C)c(Nc3cc(C)n(C)n3)nc21
# Summary of the method: as §1
# [4] = compound: CCn1cc(-c2ccnc3[nH]c(-c4cccc(CN(C)C)c4)cc23)c(-c2ccc(NC(=O)N(C)C)cc2)n1
# Summary of the method: as §1
# [5] = compound: CN(C)CC(=O)Nc1ccc2[nH]c(=O)c3ccccc3c2c1
# Summary of the method: as §1
# rosiglitazone = compound: CN(CCOC1=CC=C(C=C1)C[C@H]2C(=O)NC(=O)S2)C3=CC=CC=N3 (racemic) [rosiglitazone]
# Summary of the method: as §1
# [6] = compound: CN1C2=C(C3=C1C(=O)N(N=C3)CC4=CC(=CC=C4)N)SC(=C2)S(=O)C
# Summary of the method: as §1
# [7] = compound: CN1CCC(CNc2ccc3ncc(-c4cccc(OC(F)(F)F)c4)n3n2)CC1
# Summary of the method: as §1
# saracatinib = compound: CN1CCN(CCOc2cc(OC3CCOCC3)c3c(Nc4c(Cl)ccc5c4OCO5)ncnc3c2)CC1 [saracatinib]
# Summary of the method: as §1
# sotrastaurin = compound: CN1CCN(c2nc(C3=C(c4c[nH]c5ccccc45)C(=O)NC3=O)c3ccccc3n2)CC1 [sotrastaurin]
# Summary of the method: as §1
# alvocidib = compound: CN1CC[C@H](c2c(O)cc(O)c3c(=O)cc(-c4ccccc4Cl)oc23)[C@H](O)C1 [alvocidib]
# Summary of the method: as §1
# Tubastatin A = compound: CN1CCc2c(c3ccccc3n2Cc2ccc(C(=O)NO)cc2)C1 [Tubastatin A]
# Summary of the method: as §1
# [8] = compound: CNC(=O)C1=CC=CC=C1NC2=NC(=NC=C2Cl)NC3=C(C=C(C=C3)N4CCOCC4)OC
# Summary of the method: as §1
# defactinib = compound: CNC(=O)c1ccc(Nc2ncc(C(F)(F)F)c(NCc3nccnc3N(C)S(C)(=O)=O)n2)cc1 [defactinib]
# Summary of the method: as §1
# rucaparib = compound: CNCc1ccc(-c2[nH]c3cc(F)cc4c3c2CCNC4=O)cc1 [rucaparib]
# Summary of the method: as §1
# [9] = compound: CNc1nc(-c2ccc3c(N)n[nH]c3c2)cc(N2C[C@@H](C(=O)NC3CCCCC3)CC[C@H]2C)n1
# Summary of the method: as §1
# encorafenib = compound: COC(=O)N[C@@H](C)CNc1nccc(-c2cn(C(C)C)nc2-c2cc(Cl)cc(NS(C)(=O)=O)c2F)n1 [encorafenib]
# Summary of the method: as §1
# [10] = compound: COC(=O)[C@H](CCSC)NC(=O)C1=C(C=C(C=C1)NC[C@H](CS)N)C2=CC=CC=C2
# Summary of the method: as §1
# Sequence of UniProt Q96FC9 (Q96FC9 whole entry, looked up): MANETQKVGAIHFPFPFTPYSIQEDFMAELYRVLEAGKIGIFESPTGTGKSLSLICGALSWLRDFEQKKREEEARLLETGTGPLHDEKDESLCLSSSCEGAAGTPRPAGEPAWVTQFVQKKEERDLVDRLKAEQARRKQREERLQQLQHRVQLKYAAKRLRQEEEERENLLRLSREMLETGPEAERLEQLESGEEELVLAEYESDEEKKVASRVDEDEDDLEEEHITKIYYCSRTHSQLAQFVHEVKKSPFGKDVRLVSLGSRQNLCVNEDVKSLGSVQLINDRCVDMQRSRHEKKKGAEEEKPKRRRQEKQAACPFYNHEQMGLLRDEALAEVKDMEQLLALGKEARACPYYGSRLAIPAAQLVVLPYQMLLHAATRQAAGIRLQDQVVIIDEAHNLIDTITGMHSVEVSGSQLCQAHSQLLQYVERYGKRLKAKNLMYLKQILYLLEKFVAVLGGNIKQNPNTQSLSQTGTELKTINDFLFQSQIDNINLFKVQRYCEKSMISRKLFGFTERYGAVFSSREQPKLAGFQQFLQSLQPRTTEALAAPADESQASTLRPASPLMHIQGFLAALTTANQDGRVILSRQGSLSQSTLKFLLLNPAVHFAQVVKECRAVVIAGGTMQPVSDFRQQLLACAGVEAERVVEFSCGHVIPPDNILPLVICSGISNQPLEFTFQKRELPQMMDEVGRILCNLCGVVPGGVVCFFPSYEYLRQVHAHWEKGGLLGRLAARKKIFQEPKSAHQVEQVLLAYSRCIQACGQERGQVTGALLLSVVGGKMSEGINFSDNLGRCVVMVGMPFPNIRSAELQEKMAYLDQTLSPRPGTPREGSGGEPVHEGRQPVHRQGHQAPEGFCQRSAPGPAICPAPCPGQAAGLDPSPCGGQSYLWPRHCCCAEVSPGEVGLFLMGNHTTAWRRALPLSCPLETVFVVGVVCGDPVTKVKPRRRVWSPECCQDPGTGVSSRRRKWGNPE
# Sequence of UniProt O75822 (O75822 whole entry, looked up): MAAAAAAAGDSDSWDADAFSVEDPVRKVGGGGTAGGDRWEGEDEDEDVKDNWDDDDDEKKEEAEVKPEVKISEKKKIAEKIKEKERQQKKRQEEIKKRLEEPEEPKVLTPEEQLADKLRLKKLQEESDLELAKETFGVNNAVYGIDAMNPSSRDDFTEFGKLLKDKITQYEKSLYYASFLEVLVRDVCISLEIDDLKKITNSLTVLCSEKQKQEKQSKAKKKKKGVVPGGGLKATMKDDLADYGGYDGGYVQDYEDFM
# Sequence of UniProt Q9BQI3 (Q9BQI3 whole entry, looked up): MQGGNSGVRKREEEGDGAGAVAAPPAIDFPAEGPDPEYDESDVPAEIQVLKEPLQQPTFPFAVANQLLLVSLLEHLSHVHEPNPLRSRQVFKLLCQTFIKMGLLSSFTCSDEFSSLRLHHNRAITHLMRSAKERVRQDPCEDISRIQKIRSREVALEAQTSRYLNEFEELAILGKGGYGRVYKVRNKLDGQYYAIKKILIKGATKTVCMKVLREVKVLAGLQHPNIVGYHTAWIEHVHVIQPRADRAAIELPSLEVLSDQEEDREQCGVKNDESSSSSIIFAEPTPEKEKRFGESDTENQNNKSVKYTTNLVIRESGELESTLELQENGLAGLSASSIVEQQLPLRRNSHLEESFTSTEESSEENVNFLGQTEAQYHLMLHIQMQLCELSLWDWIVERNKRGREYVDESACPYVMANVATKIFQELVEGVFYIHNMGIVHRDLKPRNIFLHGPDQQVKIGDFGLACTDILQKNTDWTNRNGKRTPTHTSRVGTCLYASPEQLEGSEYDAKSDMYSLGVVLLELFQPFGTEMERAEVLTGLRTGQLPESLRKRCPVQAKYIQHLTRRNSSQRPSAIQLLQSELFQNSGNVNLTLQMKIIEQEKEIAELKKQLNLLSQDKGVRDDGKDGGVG
# Sequence of UniProt Q96CS3 (Q96CS3 whole entry, looked up): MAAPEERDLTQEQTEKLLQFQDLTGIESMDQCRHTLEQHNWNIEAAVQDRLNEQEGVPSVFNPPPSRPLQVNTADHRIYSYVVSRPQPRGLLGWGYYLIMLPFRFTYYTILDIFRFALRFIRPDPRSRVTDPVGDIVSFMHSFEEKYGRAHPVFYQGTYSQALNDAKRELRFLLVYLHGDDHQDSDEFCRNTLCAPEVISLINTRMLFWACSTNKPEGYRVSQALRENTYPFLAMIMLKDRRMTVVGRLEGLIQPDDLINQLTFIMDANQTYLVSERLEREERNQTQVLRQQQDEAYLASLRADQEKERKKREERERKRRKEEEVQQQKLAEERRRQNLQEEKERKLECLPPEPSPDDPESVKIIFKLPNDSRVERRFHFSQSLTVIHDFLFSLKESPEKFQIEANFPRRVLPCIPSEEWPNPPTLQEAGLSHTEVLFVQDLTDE
# Sequence of UniProt Q9H777 (Q9H777 whole entry, looked up): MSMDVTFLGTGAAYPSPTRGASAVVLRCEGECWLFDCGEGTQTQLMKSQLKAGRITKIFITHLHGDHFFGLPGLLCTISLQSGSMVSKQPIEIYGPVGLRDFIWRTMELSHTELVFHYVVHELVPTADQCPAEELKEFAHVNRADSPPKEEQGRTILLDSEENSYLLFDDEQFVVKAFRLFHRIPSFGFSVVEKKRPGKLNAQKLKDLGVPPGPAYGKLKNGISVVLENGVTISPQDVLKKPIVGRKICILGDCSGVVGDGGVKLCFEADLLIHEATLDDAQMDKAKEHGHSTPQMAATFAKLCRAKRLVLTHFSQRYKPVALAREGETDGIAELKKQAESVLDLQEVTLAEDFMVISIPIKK
# Sequence of UniProt Q5T6F0 (Q5T6F0 whole entry, looked up): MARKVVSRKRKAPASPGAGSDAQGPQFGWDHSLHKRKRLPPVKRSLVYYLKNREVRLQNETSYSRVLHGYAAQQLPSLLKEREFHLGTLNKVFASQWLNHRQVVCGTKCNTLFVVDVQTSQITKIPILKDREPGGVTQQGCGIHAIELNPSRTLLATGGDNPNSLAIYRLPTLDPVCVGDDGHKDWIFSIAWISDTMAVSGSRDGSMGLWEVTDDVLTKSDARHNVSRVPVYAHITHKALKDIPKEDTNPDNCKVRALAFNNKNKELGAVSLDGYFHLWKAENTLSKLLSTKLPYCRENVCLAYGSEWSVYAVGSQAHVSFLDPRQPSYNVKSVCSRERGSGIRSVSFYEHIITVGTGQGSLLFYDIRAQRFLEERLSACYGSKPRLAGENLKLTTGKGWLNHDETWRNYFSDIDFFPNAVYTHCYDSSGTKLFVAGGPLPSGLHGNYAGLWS
# Sequence of UniProt Q9BV94 (Q9BV94 whole entry, looked up): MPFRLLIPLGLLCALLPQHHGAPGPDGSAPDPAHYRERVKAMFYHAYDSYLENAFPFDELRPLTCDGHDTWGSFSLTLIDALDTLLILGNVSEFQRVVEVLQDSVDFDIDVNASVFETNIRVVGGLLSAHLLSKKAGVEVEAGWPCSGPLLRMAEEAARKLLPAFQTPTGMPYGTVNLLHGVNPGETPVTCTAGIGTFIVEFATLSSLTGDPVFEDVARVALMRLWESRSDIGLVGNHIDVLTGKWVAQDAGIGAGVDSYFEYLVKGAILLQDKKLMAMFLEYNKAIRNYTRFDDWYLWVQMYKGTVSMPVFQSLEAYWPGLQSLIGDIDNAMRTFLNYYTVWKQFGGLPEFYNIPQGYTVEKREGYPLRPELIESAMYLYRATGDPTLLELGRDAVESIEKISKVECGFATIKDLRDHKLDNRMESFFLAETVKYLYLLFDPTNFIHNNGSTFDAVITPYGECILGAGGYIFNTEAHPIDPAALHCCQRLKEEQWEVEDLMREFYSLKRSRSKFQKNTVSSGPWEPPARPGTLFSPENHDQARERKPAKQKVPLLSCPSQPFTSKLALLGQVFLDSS
# Sequence of UniProt P80370 (P80370 whole entry, looked up): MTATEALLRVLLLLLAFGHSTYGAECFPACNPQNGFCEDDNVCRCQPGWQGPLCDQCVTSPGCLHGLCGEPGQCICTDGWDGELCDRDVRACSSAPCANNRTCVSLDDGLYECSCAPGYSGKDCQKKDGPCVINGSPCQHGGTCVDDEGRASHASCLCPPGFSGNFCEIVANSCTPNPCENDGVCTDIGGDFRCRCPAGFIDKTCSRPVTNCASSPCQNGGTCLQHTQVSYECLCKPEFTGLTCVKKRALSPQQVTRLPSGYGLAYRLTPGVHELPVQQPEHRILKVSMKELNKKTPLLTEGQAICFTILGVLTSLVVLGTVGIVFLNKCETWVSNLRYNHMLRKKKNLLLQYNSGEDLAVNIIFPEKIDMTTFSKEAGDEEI
# Sequence of UniProt O43237 (O43237 whole entry, looked up): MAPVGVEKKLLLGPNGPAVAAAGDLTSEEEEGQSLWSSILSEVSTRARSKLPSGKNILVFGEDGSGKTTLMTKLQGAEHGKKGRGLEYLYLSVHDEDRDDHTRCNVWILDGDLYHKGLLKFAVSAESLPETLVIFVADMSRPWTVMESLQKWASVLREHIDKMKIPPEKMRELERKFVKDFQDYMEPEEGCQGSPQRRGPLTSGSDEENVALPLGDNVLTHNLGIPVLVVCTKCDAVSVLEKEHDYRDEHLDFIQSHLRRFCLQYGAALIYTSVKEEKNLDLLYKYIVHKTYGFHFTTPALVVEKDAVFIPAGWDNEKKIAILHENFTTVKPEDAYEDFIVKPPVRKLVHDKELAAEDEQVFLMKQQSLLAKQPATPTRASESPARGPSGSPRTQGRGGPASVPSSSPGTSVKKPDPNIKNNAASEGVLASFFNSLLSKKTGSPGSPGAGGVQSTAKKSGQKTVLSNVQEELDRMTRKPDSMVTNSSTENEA
# Sequence of UniProt Q8N8J7 (Q8N8J7 whole entry, looked up): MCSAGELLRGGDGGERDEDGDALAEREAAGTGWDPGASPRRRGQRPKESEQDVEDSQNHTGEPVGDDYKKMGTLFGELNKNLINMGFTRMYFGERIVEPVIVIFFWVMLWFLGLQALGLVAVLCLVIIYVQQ
# Sequence of UniProt Q96DA6 (Q96DA6 whole entry, looked up): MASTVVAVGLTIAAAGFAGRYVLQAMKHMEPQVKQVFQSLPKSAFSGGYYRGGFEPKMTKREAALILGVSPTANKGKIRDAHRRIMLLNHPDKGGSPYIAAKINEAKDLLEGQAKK
Target,log2 fold change [1],log2 fold change (volasertib),log2 fold change [2],log2 fold change (epoxomicin),log2 fold change [3],log2 fold change [4],log2 fold change [5],log2 fold change (rosiglitazone),log2 fold change [6],log2 fold change [7],log2 fold change (saracatinib),log2 fold change (sotrastaurin),log2 fold change (alvocidib),log2 fold change (Tubastatin A),log2 fold change [8],log2 fold change (defactinib),log2 fold change (rucaparib),log2 fold change [9],log2 fold change (encorafenib),log2 fold change [10]
FAF2 (UniProt Q96CS3),-0.095,-0.322 (active),0.002,-0.046,0.006,0.018,0.037,0.029,0.016,-0.069,-0.084,-0.048,-0.053,-0.008,0.021,-0.011,0.015,0.021,0.036,0
DYNC1LI2 (UniProt O43237),0.324,-0.021,-0.181,-0.072,-0.085,-0.041,0.024,0.052,-0.007,0.101,-0.001,-0.079,0.258,0.033,0.028,-0.039,0.42,0.003,0.212,0.016
ELAC1 (UniProt Q9H777),-0.067,0.055,0.046,-0.002,-0.073,-0.488 (active),0,,0.079,-0.227,0.094,0.006,0.051,,-0.056,-0.031,0.153,0.049,0.063,0.022
CWF19L2 (UniProt Q2TBE0),-0.051,-0.107,,,-0.131,0.094,,,0.231,0.21,-0.089,-0.15,0.081,-0.079,-0.034,,0.102,-0.014,-0.002,
DNAJC19 (UniProt Q96DA6),-0.094,-0.042,-0.014,-0.015,0.04,-0.022,0.002,-0.01,-0.05,-0.148,0.025,-0.029,-0.021,-0.038,0.003,-0.027,0.01,-0.028,-0.044,-0.012
FAM241A (UniProt Q8N8J7),-0.026,0.007,-0.002,,0.057,0.037,-0.093,0.011,0.059,0.08,-0.012,-0.632 (active),-0.046,-0.035,0.042,0.013,0.006,-0.003,-0.009,0.03
EDEM2 (UniProt Q9BV94),,-0.159,-0.035,-0.006,0.033,-0.087,-0.001,-0.077,-0.003,0.161,-0.23,-0.05,-0.028,0.022,-0.016,0.036,,0.079,,0.105
ENTR1 (UniProt Q96C92),,0.167,,,-0.03,,-0.107,,0.183,,-0.131,,,,-0.03,0.022,,-0.039,,-0.486 (active)
DCAF12 (UniProt Q5T6F0),-0.132,,,,,-0.141,,,,0.197,,0.058,,,,,0.199,,0.112,
FADS1 (UniProt F5GYH4),,,,,,,0.026,0.238,,,,,,0.123,,0.06,,,,0.123
EPHB4 (UniProt P54760),,-0.302,,,,,,,,,,-0.057,,,,,,,,
DDX11 (UniProt Q96FC9),,-0.084,0.128,0.099,-0.018,,0.098,0.052,-0.04,,-0.016,-0.248,,-0.034,-0.035,-0.052,,-0.005,,0.118
EIF4G1 (UniProt Q04637),,,,,,0.062,0,,0.224,-0.552 (active),-0.112,,0.047,0.006,,-0.08,,-0.017,,0.014
EIF2AK1 (UniProt Q9BQI3),,-0.142,,0.13,0.001,0.034,-0.121,-0.025,0.006,-0.082,0.073,0.095,0.072,0.128,0.002,-0.008,,-0.09,,0.04
EIF3J isoform 2 (UniProt O75822),,0.031,-0.079,0.025,0.03,,0.076,-0.038,0.133,,0.035,0.075,,-0.082,-0.021,-0.085,,-0.04,,-0.008
FAM135A (UniProt Q9P2D6),,,-0.068,-0.088,0.009,,0.079,,,,,-0.192,,,0.004,-0.131,,,,0.003
ELMO1 (UniProt Q92556),,,-0.089,-0.109,0.046,,0.031,0.076,-0.078,,0.051,0.046,,,-0.074,-0.045,,0.041,,-0.222
EGR1 (UniProt P18146),,0.085,0.158,0.489,0.113,0.228,-0.241,0.08,,-0.56,,-0.481,-0.604,0.129,-0.147,-0.841 (active),,,,0.041
"DDX46, A0A0C4DG89",,,-0.074,0.155,,,,,,,,,,,,,,,,
DERPC (UniProt P0CG12),0.127,,-0.051,,0,0.197,0.053,0.04,0.519 (active),0.025,-0.168,,,,0.08,-0.153,-0.001,-0.071,-0.109,0.063
EPHX2 (UniProt E5RI53),,,,-0.199,,,,-0.248,,,,,,,,,,,,
DLK1 (UniProt P80370),0.43 (active),,,0.012,,,-0.016,,0.127,,0.021,,0.03,,,-0.08,-0.023,-0.09,-0.032,0.159
DNAH10 (UniProt Q8IVF4),0.066,,-0.146,0.072,-0.17,-0.183,-0.008,0.031,0,0.006,-0.067,-0.06,0.028,0.191,-0.157,0.004,-0.044,0.062,-0.06,-0.013
